ADAM17 inh: inhibitors of human ADAM17; P78536; recombinant ADAM17, EDANS/DABCYL FRET peptide cleavage; inhibition, % at 6.95 µM; 0.83% of 370,000 active;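 active = inhibition above the mean of compounds lying between control limits plus 3 SD, set per campaign, cut at about 8.5% in these data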;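 note: 0% = DMSO-only wells as the low control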
ADAM10 inh: ADAM10 inhibition, QFRET primary screen. 0.62% of 370,000 active. inhibition, % at 7 µM. recombinant ADAM10, EDANS/DABCYL FRET peptide cleavage, 3 h;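 active = inhibition above a per-campaign cutoff equal to the mean of compounds falling between control-based bounds plus 3 SD, cut at about 20% in these data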;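 note: 0% = DMSO wells while the 100% control is not disclosed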
Target sequence (O14672 214-748 limits assumed): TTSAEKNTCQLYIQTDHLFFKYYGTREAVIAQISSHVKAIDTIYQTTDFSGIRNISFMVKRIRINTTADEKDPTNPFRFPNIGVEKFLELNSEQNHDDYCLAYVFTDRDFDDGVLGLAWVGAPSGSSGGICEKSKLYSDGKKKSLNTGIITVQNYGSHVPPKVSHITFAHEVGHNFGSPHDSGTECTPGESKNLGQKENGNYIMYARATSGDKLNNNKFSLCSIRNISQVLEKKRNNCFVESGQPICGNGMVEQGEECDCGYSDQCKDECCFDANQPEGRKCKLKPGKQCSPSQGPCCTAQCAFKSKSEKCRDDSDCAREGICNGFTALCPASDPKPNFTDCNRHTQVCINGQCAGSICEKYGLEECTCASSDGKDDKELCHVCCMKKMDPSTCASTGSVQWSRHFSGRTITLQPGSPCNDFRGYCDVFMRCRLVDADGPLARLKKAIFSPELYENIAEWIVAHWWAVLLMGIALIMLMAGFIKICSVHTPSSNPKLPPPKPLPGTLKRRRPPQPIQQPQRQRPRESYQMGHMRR
rCAG RNA binder: binds r(CAG) RNA repeats. r(CAG) RNA repeat, TO-PRO-1 dye displacement fluorescence. inhibition, % at 3 µM. 1.3% of 370,000 active;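 active = inhibition above the plate cutoff, the mean of all test compounds on that plate plus 3 SD, cut at about 35% in these data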;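 note: 0% = DMSO alone and 100% = 100 µM mitoxantrone as full dye displacement; higher means more dye released from RNA so lower well fluorescence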
KLK7 zymogen act: activates the human kallikrein-7 zymogen; P49862; purified proKLK7, EDANS-DABCYL substrate fluorescence; 100% is mature enzyme control, 0% vehicle; activation, % at 7 µM; 0.9% of 370,000 active; AID 652039;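 active = activation above the mean of all tested compounds plus 3 SD, computed per campaign excluding outliers beyond control limits, cut at about 13% in these data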
NR3A LBD binder: NR3A (human) ligand-binding domain modulation | Tm shift relative to glycine control, % at 25 µM | 2.5% of 340,000 active | NR3A LBD differential scanning fluorimetry, Tm shift; 0% = protein alone, 100% = glycine-bound protein;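 active = melting temperature shift of at least 10% of the positive control shift, at one fixed dose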
AHR activator: activators of human aryl hydrocarbon receptor. 2.5% of 320,000 active. AHR-responsive luciferase reporter cells, luminescence. activation, % at 5 µM; in the data active = activation above about 47%;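 note: 0% = vehicle wells and 100% = reference agonist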
rCAG bind conf: r(CAG) RNA repeat binding, confirmation. AID 652065. inhibition, % at 3 µM. 70% of 4,300 active. TO-PRO-1 dye displacement fluorescence. shares compounds with rCAG RNA binder;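 active = inhibition above a per-plate cutoff, the mean inhibition of sample wells plus 3 SD, cut at about 35% in these data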;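 note: loss of TO-PRO-1 fluorescence as compound displaces dye from 1x1 AA loop RNA; 0% = DMSO only wells and 100% = 100 µM mitoxantrone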
DNA CAG counter: counter-screen for rCAG RNA binders: DNA CAG dye complex inhibitors; AID 652068; shares compounds with rCAG RNA binder; d(CAG) DNA oligo TO-PRO-1 dye displacement, fluorescence; 94% of 4,300 active; inhibition, % at 3 µM;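 active = inhibition above its plate's cutoff, the mean test-well inhibition plus 3 SD, cut at about 4.8% in these data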;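 note: 0% = DNA dye mix with DMSO and 100% = 100 µM mitoxantrone; hits displace the dye from DNA and so lower well fluorescence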
An asterisk follows results filed as active; x = no result given. This is a sample that favours compounds with a hit; in the whole collection about 7% have one here.

SMILES	ADAM17 inh	ADAM10 inh	rCAG RNA binder	KLK7 zymogen act	NR3A LBD binder	AHR activator	rCAG bind conf	DNA CAG counter
O=C(N/N=C/c1ccc([N+](=O)[O-])o1)c1cn(-c2ccccc2)nc1-c1ccccc1	3	-2	39*	0	13*	21	19	10*
CCOC(=O)Cc1csc(NS(=O)(=O)c2ccc3c4c(cccc24)C(=O)N3CC)n1	-10	-20	56*	3	-4	1	47*	13*
CC(=O)Nc1ccc(S(=O)(=O)CC(=O)CS(=O)(=O)c2ccc(NC(C)=O)cc2)cc1	-5	-21	39*	0	x	x	8	4
COc1cc2c(oc(=O)c3cc(C)cc(OC)c32)c2c(C3OC(C)C(O)C(C)(O)C3O)ccc(O)c12 (stereo not given)	-10	-44	52*	-8	-1	x	13	6.9*
CCOC(=O)c1sc(N2C(=O)C(O)=C(C(=O)c3ccco3)C2c2ccc([N+](=O)[O-])cc2)nc1C (stereo not given)	4	9	80*	0	-5	-3	85*	55*
CN(Cc1c(O)ccc2c1oc(=O)c1ccccc12)C1CCCCC1	-7	-34	13	-3	6	8	x	x
O=C(Nc1ccc(S(=O)(=O)Nc2nccs2)cc1)c1cccc(N2C(=O)c3ccccc3C2=O)c1	-9	-9	69*	0	2	5	58*	23*
CCOc1ccc(-n2c(O)c(/C=N/NC(=O)C3COc4ccccc4O3)c3ccccc3c2=O)cc1 (stereo not given)	-93	-286	76*	-10	-1	-5	74*	37*
COc1ccc(C2CC(=O)N3CN(c4ccc(C)c(Cl)c4)CSC3=C2C#N)cc1 (stereo not given)	-6	-8	38*	2	-29	1	14	8.3*
N#C/C(=C\c1ccc(OCc2ccc(C(=O)O)cc2)cc1)C(=O)NCc1ccccc1	2	2	41*	-1	2	3	30	5.9*
Cc1[nH]c2ccccc2c1N=Nc1ccccc1C(=O)O	-28	-108	53*	1	-11	75*	19	5.7*
C=CC[C@H](CC(=O)N(CCO)Cc1ccccc1)C(=O)NC[C@@H](OC(=O)[C@@H](CC=C)Cc1ccc(F)cc1)c1ccccc1	3	11	-3	0	-4	1	x	x
CCOC(=O)c1cccc(-c2cc(C(C)=O)c3n(c2=O)CCC3)c1	-3	-8	-1	-1	x	x	x	x
COc1ccc2oc(=O)c(C(=O)Nc3cccc(C(C)=O)c3)cc2c1	-2	-1	7	-1	2	4	x	x
O=C1CNC(=S)N1Cc1ccccc1	0	-4	-2	0	-21	0	x	x
O=C1C=CC(=O)c2c(O)c(N3CCN(CCOCCO)CC3)c(Br)c(O)c21	-11	-50	53*	1	-7	x	68*	36*
COc1cccc(C2C(C(=O)c3cc4ccccc4o3)=C(O)C(=O)N2c2cc(C)on2)c1OC (stereo not given)	-19	5	51*	0	-1	4	45*	12*
CCCCCCCCN1C(=O)N(Cc2ccc(OC)cc2)S(=O)(=O)c2ccc(F)cc21	-8	-10	0	0	x	x	x	x
CCN(CC)c1ccc2cc(S(=O)(=O)c3ccc(Cl)cc3)c(=O)oc2c1	-65	-251	1	-1	-4	1	x	x
Cc1cccc(NS(=O)(=O)c2nnc(NC(=O)C3CCCCC3)s2)c1	-3	1	37*	0	-8	-1	20	5.3*
CC(/C=N\NC(=O)CSc1nnc(-c2ccc(Br)cc2)n1-c1ccccc1)=C\c1ccco1	-1	-8	16	-2	x	x	x	x
O=C(O)CCCN1C(=O)/C(=C/c2cn(-c3ccccc3)nc2-c2cccs2)SC1=S	-1	-3	64*	-1	3	x	82*	44*
O=C1/C(=C\c2cccc(O)c2O)SC(=S)N1Cc1ccccc1	1	-9	37*	-1	38*	0	83*	53*
